From PubChem BioAssay (NCI) come the findings set out here.

Some test systems named below: HT29 colon; SNB-75 CNS; SNB-19 CNS; U251 CNS; SK-MEL-5 melanoma; UACC-62 melanoma; LOX IMVI melanoma; SK-MEL-28 melanoma; SK-MEL-2 melanoma; EKVX NSCLC; SN12C renal; UO-31 renal; TK-10 renal; ACHN renal; CAKI-1 renal; A498 renal; CCRF-CEM leukemia; MOLT-4 leukemia; SR leukemia.
Holding throughout (assay): NCI-60 one-dose screen, 48 h (100 = growth as untreated, 0 = no growth, -100 = all killed)
Holding throughout (settings): 10 µM unless noted

The structures appear in SMILES notation. This is part of a sample that, as a whole, favours compounds with a hit. Of some 83,000 tested, about 20% had one in any assay.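 Step 1: grow cells in 96-well plates. Step 2: add test compound at a single concentration. Step 3: incubate 48 h. Step 4: record percent growth.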 A number with no mark means an inactive call. The source made the active and inactive calls. Rule for the calls: active = growth percent below 10; inactive = the rest.

`Cc1cc(C)n2nc(SCC(=O)Nc3sc4c(c3C(N)=O)CCC4)nc2n1`: the growth is 123% in the assay on HT29 colon; 115% in the assay on SNB-75 CNS; 102% in the assay on SNB-19 CNS; 99.3% with U251 CNS; 99% in the assay on SK-MEL-5 melanoma; 80.5% in the assay on UACC-62 melanoma. Also, the growth was 105% with LOX IMVI melanoma; 137% with SK-MEL-28 melanoma; 65% in the assay on SK-MEL-2 melanoma; 100% in the assay on EKVX NSCLC; 103% in the assay on SN12C renal; 74.1% in the assay on UO-31 renal. Further, the growth in the assay with TK-10 renal was 125%; in the assay on ACHN renal, 112%; in the assay with CAKI-1 renal it was 94.7%; in the assay with A498 renal, 95.7%; in the assay on CCRF-CEM leukemia, 102%; with MOLT-4 leukemia it was 109%. In addition, in the assay on SR leukemia, the growth is 144%.

On to `OCc1nnn(-c2ccccc2)c1CO`, for which the growth is 103% in the assay with HT29 colon; 94.8% in the assay with SNB-75 CNS; 115% with SNB-19 CNS; 104% in the assay with U251 CNS; 107% with SK-MEL-5 melanoma; 101% in the assay with UACC-62 melanoma. Moreover, the growth was 100% in the assay with LOX IMVI melanoma; 128% in the assay on SK-MEL-28 melanoma; 113% with SK-MEL-2 melanoma; 121% in the assay with EKVX NSCLC; 102% in the assay on SN12C renal; 89.4% in the assay with UO-31 renal. Moreover, the growth in the assay on TK-10 renal was 121%; in the assay with ACHN renal, 107%; in the assay on CAKI-1 renal, 111%; with A498 renal it was 101%; with CCRF-CEM leukemia, 102%; with MOLT-4 leukemia, 106%. Also, in the assay on SR leukemia, the growth is 104%.

As for `CCCc1cc(=O)n2c(C(=O)Nc3ccccc3OC)c(C(=O)Nc3ccc(F)cc3)sc2n1`, the growth in the assay on HT29 colon was 38.2% [30 µM]; with SNB-75 CNS it was 12.8% [30 µM]; with SNB-19 CNS, 26.7% [30 µM]; in the assay on U251 CNS, 14.7% [30 µM]; in the assay on SK-MEL-5 melanoma, 45.4% [30 µM]; with UACC-62 melanoma, 66.6% [30 µM]. Besides, the growth in the assay with LOX IMVI melanoma was 44.5% [30 µM]; in the assay on SK-MEL-28 melanoma, 68.5% [30 µM]; in the assay with SK-MEL-2 melanoma, 91.6% [30 µM]; with EKVX NSCLC, 52.8% [30 µM]; in the assay with SN12C renal it was 58.1% [30 µM]; with UO-31 renal, 19.7% [30 µM]. Further, the growth with TK-10 renal was 37.7% [30 µM]; with ACHN renal it was 20.3% [30 µM]; in the assay with CAKI-1 renal, 5.5% [30 µM] (active); in the assay on A498 renal it was 90% [30 µM]; in the assay on CCRF-CEM leukemia, 58.4% [30 µM]; in the assay on MOLT-4 leukemia it was 65.8% [30 µM].

Take `CCN(CC)CCCCNc1c2ccccc2[n+](C)c2c1[nH]c1ccccc12`: the growth in the assay on HT29 colon is 0.443% (active); with SNB-75 CNS, -49.8% (active); in the assay on SNB-19 CNS it was -22.7% (active); in the assay on U251 CNS, 0.218% (active); in the assay with SK-MEL-5 melanoma, -69.9% (active); with UACC-62 melanoma it was -69.6% (active). For the same compound, the growth was -5.07% (active) in the assay on LOX IMVI melanoma; -90.4% (active) in the assay on SK-MEL-28 melanoma; -90.7% (active) in the assay on SK-MEL-2 melanoma; -20.3% (active) in the assay with EKVX NSCLC; -2.39% (active) in the assay with SN12C renal; 22.2% with UO-31 renal. Moreover, the growth in the assay with TK-10 renal is -12.1% (active); with ACHN renal, 27.9%; in the assay on CAKI-1 renal it was 81%; in the assay on A498 renal, -11.8% (active); with CCRF-CEM leukemia it was -33.1% (active); in the assay with MOLT-4 leukemia it was -4.88% (active). Further, in the assay on SR leukemia, the growth is -37.3% (active).

`COc1ccc(Cn2cc3c(c2-c2ccccc2)CCc2cncnc2-3)cc1`: the growth in the assay on HT29 colon was 19.7%; in the assay on SNB-75 CNS it was 71.1%; with SNB-19 CNS, 62.8%; in the assay with U251 CNS it was 47%; in the assay on SK-MEL-5 melanoma, 55.4%; with UACC-62 melanoma it was 33.3%. Also, the growth is 52.3% in the assay with LOX IMVI melanoma; 59.3% with SK-MEL-28 melanoma; 28.2% in the assay on SK-MEL-2 melanoma; 48.4% in the assay on EKVX NSCLC; 62.7% in the assay with SN12C renal; 55.2% with UO-31 renal. For the same compound, the growth with TK-10 renal was 109%; with ACHN renal, 76.8%; in the assay on CAKI-1 renal, 36.2%; in the assay on A498 renal it was 45.8%; in the assay with CCRF-CEM leukemia, 42.6%; in the assay on MOLT-4 leukemia, 80%. Moreover, in the assay with SR leukemia, the growth was 57.7%.

As to `COc1ccc(C2=NN(C(C)=O)C(c3cc(OC)c(OC)c(OC)c3)C2)cc1` (stereo unspecified), the growth was 103% in the assay with HT29 colon; 96.6% in the assay with SNB-75 CNS; 90.7% with SNB-19 CNS; 105% in the assay on U251 CNS; 92.6% in the assay with SK-MEL-5 melanoma; 101% with UACC-62 melanoma. The growth in the assay on LOX IMVI melanoma is 90.6%; in the assay with SK-MEL-28 melanoma it was 129%; with SK-MEL-2 melanoma, 99%; in the assay with EKVX NSCLC, 95.2%; with SN12C renal, 109%; with UO-31 renal, 80%. The growth was 152% with TK-10 renal; 104% in the assay on ACHN renal; 100% with CAKI-1 renal; 96.5% with A498 renal; 75.5% in the assay with CCRF-CEM leukemia; 118% in the assay on MOLT-4 leukemia. Moreover, the growth in the assay on SR leukemia was -9.78% (active).

Take `COc1cccc(-c2nnc(N)o2)c1`: the growth in the assay with HT29 colon is 100%; in the assay with SNB-75 CNS it was 106%; with SNB-19 CNS, 102%; with U251 CNS, 97.8%; in the assay with SK-MEL-5 melanoma, 99.3%; in the assay with UACC-62 melanoma, 99.5%. In addition, the growth with LOX IMVI melanoma was 94.7%; with SK-MEL-28 melanoma, 104%; in the assay with SK-MEL-2 melanoma, 107%; in the assay with EKVX NSCLC it was 100%; in the assay with SN12C renal it was 97.2%; in the assay with UO-31 renal, 97.1%. For the same compound, the growth was 121% with TK-10 renal; 103% in the assay with ACHN renal; 98.4% in the assay with CAKI-1 renal; 97.8% in the assay on A498 renal; 103% with CCRF-CEM leukemia; 110% with MOLT-4 leukemia. Also, the growth in the assay with SR leukemia was 124%.

With `O=C(COC(=O)[C@H](C[Se][Se]C[C@H](NC(=O)c1ccc(Br)cc1F)C(=O)OCC(=O)c1ccc(F)cc1)NC(=O)c1ccc(Br)cc1F)c1ccc(F)cc1`, the growth with HT29 colon is 3.66% (active); in the assay on SNB-75 CNS, -100% (active); in the assay with SNB-19 CNS it was -86.3% (active); in the assay on U251 CNS, -100% (active); with SK-MEL-5 melanoma, -18.8% (active); in the assay with UACC-62 melanoma it was -4.12% (active). Also, the growth in the assay with LOX IMVI melanoma is -83% (active); in the assay on SK-MEL-28 melanoma, -90.6% (active); with SK-MEL-2 melanoma it was -58.9% (active); in the assay on EKVX NSCLC it was -69.9% (active); in the assay on SN12C renal it was -100% (active); in the assay on UO-31 renal it was -100% (active). Besides, the growth with TK-10 renal was -97.6% (active); in the assay on ACHN renal it was -75.7% (active); with CAKI-1 renal, -91.4% (active); with A498 renal, -2.67% (active); in the assay with CCRF-CEM leukemia, -56.2% (active); in the assay with MOLT-4 leukemia, -30% (active). Also, the growth in the assay with SR leukemia was -39.3% (active).
